We go through 13 compounds from PubChem BioAssay (NCI).

Among the test systems are SK-MEL-2 melanoma; EKVX NSCLC; SN12C renal; UO-31 renal; TK-10 renal; ACHN renal; CAKI-1 renal; A498 renal; CCRF-CEM leukemia; MOLT-4 leukemia.
Assay in all cases: NCI-60 one-dose screen, 48 h (100 = growth as untreated, 0 = no growth, -100 = all killed)
Holding throughout (conditions): 10 µM unless noted

This is part of a sample that, as a whole, favours compounds with a hit. Of some 83,000 tested, about 20% had one in any assay.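 Single-dose data. Exposure time 48 hours. Values below 10 considered active.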 Values without a mark were called inactive. Calls of active or inactive are those of the source.

With `COc1ccc(-c2ccc(SCC(=O)NCCc3ccc(S(N)(=O)=O)cc3)nn2)cc1`, the growth with SK-MEL-2 melanoma is 79.8%; in the test on EKVX NSCLC it was 93.9%; in the test with SN12C renal, 87.3%; in the test with UO-31 renal, 76.8%; in the test with TK-10 renal, 87.9%; with ACHN renal, 89.3%. The growth with CAKI-1 renal is 90.6%; with A498 renal, 123%; in the test with CCRF-CEM leukemia, 66%; with MOLT-4 leukemia, 68.2%.
For the compound `COC1=C[C@]23CCC(=O)N2CCc2cc4c(cc2[C@@H]3[C@@H]1OC(=O)[C@H](C)O)OCO4`, the growth with SK-MEL-2 melanoma is 58.5%; in the test with EKVX NSCLC, 43%; in the test with SN12C renal, 57.8%; in the test with UO-31 renal, 26.4%; in the test on TK-10 renal, 47.7%; with ACHN renal it was 5.84% (active). Besides, the growth in the test with CAKI-1 renal is 15%; in the test with A498 renal, -9.89% (active); with CCRF-CEM leukemia, 1.16% (active); in the test on MOLT-4 leukemia, 2.59% (active).
`Cc1ccc2c(c1)nc(-c1ccccc1)n2CC(=O)N=Nc1c(O)[nH]c2ccc(Br)cc12`: the growth in the test with SK-MEL-2 melanoma was -40.5% (active); with EKVX NSCLC, -77.2% (active); in the test with SN12C renal, -72.3% (active); with UO-31 renal, -90% (active); with TK-10 renal it was -10% (active); with ACHN renal, -99.9% (active). In addition, the growth was -65.4% (active) in the test with CAKI-1 renal, -37.2% (active) in the test with A498 renal, 23.8% with CCRF-CEM leukemia and -42.1% (active) in the test on MOLT-4 leukemia.
Consider `O=C(c1ccccc1)C(c1c[nH]c2ccccc12)c1c[nH]c2ccccc12`, for which the growth is 71.9% with SK-MEL-2 melanoma; 76.5% with EKVX NSCLC; 49% in the test on SN12C renal; 45% in the test with UO-31 renal; 142% in the test on TK-10 renal; 53.5% in the test on ACHN renal. Also, the growth with CAKI-1 renal was 31.6%; with A498 renal, 98.1%; in the test with CCRF-CEM leukemia, 3.87% (active); with MOLT-4 leukemia, 16.5%.
On to `O=C1CC(Sc2n[nH]c(-c3ccncc3)n2)C(=O)N1c1ccc(Br)cc1` (stereo not given), for which the growth with SK-MEL-2 melanoma was 116%; with EKVX NSCLC it was 106%; in the test on SN12C renal it was 93.6%; with UO-31 renal it was 88.7%; in the test with TK-10 renal, 101%; with ACHN renal, 109%. For the same compound, the growth in the test on CAKI-1 renal was 99.9%; in the test with A498 renal it was 111%; with CCRF-CEM leukemia, 88.9%; with MOLT-4 leukemia, 115%.
On to `CCCn1cc(-c2nc(Nc3ccc(C(=O)NCCCCNc4cccc5c4C(=O)N(C4CCC(=O)NC4=O)C5=O)cc3)nc3[nH]ccc23)cn1` (stereo not given), for which the growth in the test with SK-MEL-2 melanoma was 10.4%; in the test on EKVX NSCLC, 54.4%; in the test on SN12C renal, 12.3%; in the test with UO-31 renal, 73.9%; in the test with TK-10 renal, 59.1%; with ACHN renal, 75.7%. In addition, the growth in the test with CAKI-1 renal is 27.3%; in the test on A498 renal, -2.58% (active); with CCRF-CEM leukemia it was -15.1% (active); in the test on MOLT-4 leukemia, -37.9% (active).
In the case of `COc1cccc(-c2nc(Nc3ccc(S(N)(=O)=O)cc3)c3ccccc3n2)c1`, the growth was 46.6% with SK-MEL-2 melanoma; 45.5% in the test with EKVX NSCLC; 44.6% in the test on SN12C renal; 17.4% with UO-31 renal; 47.3% in the test with TK-10 renal; 17.7% in the test with ACHN renal. For the same compound, the growth is 25.2% in the test on CAKI-1 renal, 23.9% in the test on A498 renal, 18.7% in the test with CCRF-CEM leukemia and 16.8% in the test with MOLT-4 leukemia.
As for `O=C(COc1ccc2c(c1)CCCC(=O)N2)NCc1ccccc1`, the growth is 87.1% in the test on SK-MEL-2 melanoma; 95.2% with EKVX NSCLC; 108% in the test with SN12C renal; 84.7% in the test with UO-31 renal; 110% in the test with TK-10 renal; 103% in the test with ACHN renal. The growth was 92.7% in the test on CAKI-1 renal, 94.6% in the test with A498 renal, 78% in the test with CCRF-CEM leukemia and 80.6% in the test on MOLT-4 leukemia.
For the compound `COc1cc(-c2ccc(/C=N/NC(=O)c3[nH]c4ccc(Br)cc4c3-c3ccccc3)s2)cc(OC)c1OC`, the growth was 104% in the test on SK-MEL-2 melanoma; 73.7% in the test with EKVX NSCLC; 92.6% with SN12C renal; 96.9% with UO-31 renal; 106% in the test with TK-10 renal; 75.6% with ACHN renal. Also, the growth is 71.6% in the test on CAKI-1 renal, 130% in the test on A498 renal, 73.2% with CCRF-CEM leukemia and 79.1% in the test on MOLT-4 leukemia.
As for `Cc1c(C(=O)NNC(=O)c2ccc(Cl)cc2)nnn1-c1ccc(Cl)cc1`, the growth with SK-MEL-2 melanoma is 106%; in the test on EKVX NSCLC it was 91.5%; with SN12C renal it was 94.7%; in the test on UO-31 renal, 74.1%; with TK-10 renal it was 96.1%; in the test with ACHN renal it was 103%. For the same compound, the growth is 87.2% in the test on CAKI-1 renal, 105% with A498 renal, 88.4% with CCRF-CEM leukemia and 85.4% with MOLT-4 leukemia.
For the compound `Cc1ccc(S(=O)(=O)c2nc(S(=O)(=O)c3ccc(C)cc3)c(Cl)s2)cc1`, the growth with SK-MEL-2 melanoma is 42.5%; in the test with EKVX NSCLC it was 0.151% (active); in the test on SN12C renal, -20.5% (active); with UO-31 renal, -6.4% (active); in the test with TK-10 renal, -50.4% (active); in the test on ACHN renal it was -92.3% (active). The growth is -75.8% (active) with CAKI-1 renal, 122% with A498 renal, 5.23% (active) in the test with CCRF-CEM leukemia and 16.6% with MOLT-4 leukemia.
On to `CC12CC[C@@H]3[C@]4(C)COC(c5cn[nH]c5-c5cccc(Br)c5)O[C@@H]4CC[C@@]3(C)[C@@H]1CC(C1=CCOC1=O)O2` (stereo not given in full), for which the growth with SK-MEL-2 melanoma is 31.6%; in the test on EKVX NSCLC, 28.2%; with SN12C renal, 43.3%; with UO-31 renal, 14.9%; in the test on TK-10 renal, 58.6%; in the test on ACHN renal, 26.5%. Also, the growth was 39.9% in the test with CAKI-1 renal, 81.8% with A498 renal, 9.66% (active) in the test with CCRF-CEM leukemia and 4.43% (active) in the test with MOLT-4 leukemia.
In the case of `O=C(COc1ccc(NC(=O)Nc2ccc(Cl)c(Cl)c2)cc1)N=Nc1c(O)[nH]c2ccc([N+](=O)[O-])cc12`, the growth in the test on SK-MEL-2 melanoma was 48.7%; with EKVX NSCLC, 85.6%; in the test on SN12C renal, 52.6%; in the test on UO-31 renal, 85.3%; in the test with TK-10 renal, 113%; in the test on ACHN renal, 77.8%. Also, the growth in the test with CAKI-1 renal was 72%; in the test with A498 renal, 98.2%; in the test with CCRF-CEM leukemia, 30.4%; in the test with MOLT-4 leukemia, 28%.
